Assay results: ChEMBL document CHEMBL4513216, “Probing the Open Global Health Chemical Diversity Library for Multistage-Active Starting Points for Next-Generation Antimalarials” (ACS Infect Dis, 2020)
About 8,600 (12%) of roughly 69,000 compounds showed an effect of 50% or more. This excerpt belongs to a sample that is enriched for strong results.

The compounds below were run on Plasmodium berghei (assay: Screen against P. berghei liver stage (PbLuc), transformed with Luciferase, at 10uM). Conditions: tested at 10 uM.
Type: functional, HepG2
Compound `Cc1ccc(C(=O)NCCCNS(C)(=O)=O)cc1C` has an INHIBITION of -43.2%.
`Cc1noc([C@H]2C[C@H]3CN(C(=O)Cc4ccsc4)CC[C@H]3O2)n1` was tested, and the INHIBITION was -14.1%.
`CC(C)c1nn(C)c(N(C)C)c1CNCc1ccc(N(C)C)nc1` was tested, and the INHIBITION was 13.5%.
For `Cc1noc(C)c1CN1C[C@@H]2COC[C@@H](CC(=O)N3CCCO3)[C@@H]2C1`, the INHIBITION was -0.388%.
Work on `CC(C)(C)c1n[nH]cc1CNCC1CCN(C2CC2)C1` (stereo not drawn) yielded an INHIBITION of 26.3%.
With `COc1nc2c(cc1C(=O)NCCc1nc3c(s1)CCC3)CCC2` the INHIBITION was -6.04%.
For `COCC(=O)NCc1ccc(-c2ccccc2C(=O)O)cn1`, the INHIBITION was -26.7%.
With `NC(=O)N1CCCC(C(=O)Nc2cccc(Cl)c2)C1` (stereo not drawn) the INHIBITION was 37.5%.
`NC(=O)CCN(CC(=O)NCc1cccs1)c1ccc(F)cc1` was tested, and the INHIBITION was 47.3%.
`CC(=O)N1CCN(c2ccnc3c(F)cc(Br)cc23)CC1` was tested, and the INHIBITION was 40.6%.
In the case of `Cc1ccc(-c2noc(CN3CCc4nn(C)c(=O)cc4C3)n2)cc1`, the INHIBITION is reported as -11.4%.
Compound `O=C(CC1CC1)N1CCC2(CCCN(CCOc3ccccc3)C2)C1` (stereo not drawn) has an INHIBITION of 27.2%.
Compound `COCc1nc(CNc2cccc(-c3csc(C)n3)c2)cs1` has an INHIBITION of 18.9%.
With `CN(C(=O)Cn1nc(-c2ccc(F)cc2)oc1=O)c1ccccc1` the INHIBITION was 42.6%.
For `Cc1cnn(CC2CN(CCCc3nc4ccccc4o3)CCO2)c1` (stereo not drawn), the INHIBITION was -12.1%.
With `CCCNC(=O)c1cc(OC)c(OC)cc1N(C)S(C)(=O)=O` the INHIBITION was 24.9%.
For `Cc1ccc(F)cc1S(=O)(=O)NCc1[nH]ncc1Br`, the INHIBITION was 1.62%.
Compound `Cc1cccc(N2N=C(C(=O)NC(C)CCc3ccco3)CCC2=O)c1` (stereo not drawn) has an INHIBITION of 12.4%.
In the case of `O=C(Cn1cccn1)Nc1ccc(N2CCCCC2)cc1`, the INHIBITION is reported as 50.2%.
Work on `c1cc(CN2CCC(c3nnc4n3CCCCC4)CC2)c2nonc2c1` yielded an INHIBITION of 64.4%.
For `O=C(CN1CCCC(c2ccn[nH]2)C1)N1CCCc2ccccc21` (stereo not drawn), the INHIBITION was 21.8%.
With `Cc1cc(NC(=O)NCCC(=O)N2CCCc3ccccc32)no1` the INHIBITION was 16.1%.
`COc1cc(OC)cc(C(=O)N2CCOCC2c2[nH]ncc2C)c1` (stereo not drawn) showed an INHIBITION of 46.25%.
`c1cnc(N2CCC3(COCc4cnc(N5CCOCC5)nc43)C2)nc1` (stereo not drawn) was tested, and the INHIBITION was 68.3%.
`CCN(CC)c1ccc(NS(=O)(=O)c2cccnc2)cn1` gave an INHIBITION of 77.5%.
For `Cc1cc(F)ccc1S(=O)(=O)NCc1[nH]ncc1Br`, the INHIBITION was -3.14%.
`CC(NC(=O)Cc1ccccc1F)C(=O)N1CCS(=O)(=O)CC1` (stereo not drawn) showed an INHIBITION of 49.4%.
`CS(=O)(=O)N1CC[C@H]2O[C@H](C(=O)NCCc3ccncc3)CC[C@H]21` gave an INHIBITION of -35.9%.
